The values that follow come from PubChem BioAssay (NCATS).

The nature of assay [1]: Cell Viability - SK-N-SH (AID 435; calls by dose curve; note: potency is the fitted concentration of half-maximal effect). Conditions: SK-N-SH neuroblastoma cell viability qHTS. Put shortly:
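Luminescent ATP signal served as the viability read-out after 40 hours of compound treatment of human neuroblastoma SK-N-SH cells. Concentration-response data, scaled between DMSO and 100 uM tamoxifen, gave AC50 values by standard Hill modeling.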

Assay [2] in a line: Cell Viability - H-4-II-E (AID 543). Note: % is set by controls: 0 for no effect and ±100 for the full control effect; nearly all actives have a fitted effect of over 35% in size. The note with it: H-4-II-E rat hepatoma viability; series mostly up to 92.2 µM. In short, it runs like this:
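qHTS, rat hepatoma H-4-II-E, 1500 cells/well; 40 hr compound exposure, 37 °C; CellTiter-Glo ATP luminescence after 20 min RT; AC50 by standard Hill fit.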

Assay [3] is described as follows: Cell Viability - Renal Proximal Tubule (AID 545).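 Note: 0% = DMSO only and -100% = 100 µM tamoxifen; nearly all actives have a fitted effect of over 40% in size.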 The note with it: renal proximal tubule cells viability, primary cells of rat origin; activity change, negative = cytotoxicity: at 91.7 µM (top of the series). Put shortly:
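Luminescent ATP signal (CellTiter-Glo) served as the viability read-out after 40 hr compound exposure of freshly isolated rat proximal tubule cells at 37 °C. Concentration-dependent ATP loss was fitted with the Hill equation to give AC50.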

Assay [4] can be described thus: Cell Viability - LYMP2-001 (AID 921).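 Note: cells exposed to compound for 24 h at 37 °C; nearly all actives have a fitted effect of over 70% in size.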 Note: potency is the fitted concentration of half-maximal effect. The note with it: LYMP2-001 lymphoblastoid cell viability; series mostly up to 92.2 µM. Put shortly: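 Steps: seed 2500 lymphoblastoid cells/well; 5 hr, 37 C; add compound; 24 hr, 37 C; CellTiter-Glo reagent, 30 min room temperature; read luminescence. Concentration-response modeled by Hill equation for AC50.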
Assay [5] can be described thus: MultiTox-Fluor Cytotoxicity Assay - LYMP1-001 - Live Cells (AID 947).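 Note: 0% = DMSO only and full inhibition = tetraoctylammonium bromide control.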 Conditions: LYMP1-001 lymphoblastoid cells, live-cell protease fluorescence viability; series mostly up to 92.2 µM.
The nature of assay [6]: MultiTox-Fluor Cytotoxicity Assay - LYMP1-002 - Dead Cells (AID 960).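 Note: 0% = DMSO and 100% = tetraoctylammonium bromide; nearly all actives have a fitted effect of over 60% in size.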 Conditions: LYMP1-002 lymphoblastoid cells, dead-cell protease fluorescence; series mostly up to 46.1 µM. In short, it runs like this: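 Readout: fluorescence at 485/520 from cell-impermeant bis-AAF-R110 cleaved by proteases leaking from damaged cells. LYMP1-002 lymphoblastoid line, 16 hr compound treatment at 37 C, concentration-response in qHTS format; Hill-equation AC50 values.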

Assay [7] in a line: Cell Viability - LYMP1-003 - Assay at 40 hr (AID 964). Note: % is set by controls: 0 for no effect and ±100 for the full control effect; nearly all actives have a fitted effect of over 60% in size. The note with it: LYMP1-003 lymphoblastoid viability; series mostly up to 92.2 µM. Put shortly:
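LYMP1-003 lymphoblastoid cells, 2500/well; 5 hr preincubation, 40 hr compound exposure, 37 C; CellTiter-Glo 30 min RT; luminescence; Hill-fit AC50. Positive control tetraoctylammonium bromide.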

Assay [8] can be described thus: Cell Viability - LYMP2-004 (AID 966).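 Note: cells exposed to compound for 24 h; plate controls were DMSO only for no effect and tetraoctylammonium bromide control for full effect; nearly all actives have a fitted effect of over 65% in size.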 Conditions: LYMP2-004 lymphoblastoid cell viability, qHTS; series mostly up to 92.2 µM. Put shortly: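 Luminescent ATP read-out (CellTiter-Glo, 30 min RT) after 24 hr compound exposure at 37 C; 2500 lymphoblastoid cells/well, complete medium. Decrease in ATP = cytotoxicity; AC50 from standard Hill model.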
Assay [9] in a line: Cell Viability - LYMP2-009 (AID 968).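 Note: cells exposed to compound for 24 h at 37 °C; 0% = DMSO alone and the full-kill end = tetraoctylammonium bromide at 92 µM; nearly all actives have a fitted effect of over 55% in size.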 The note with it: LYMP2-009 lymphoblastoid cell viability; series mostly up to 92.2 µM.
A short description of assay [10]: Cell Viability - LYMP2-015 (AID 971).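 Note: cells exposed to compound for 24 h; 0% = DMSO only and full effect = 92 µM tetraoctylammonium bromide; nearly all actives have a fitted effect of over 55% in size.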 The note with it: LYMP2-015 lymphoblastoid cell viability; series mostly up to 92.2 µM. In short, it runs like this:
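qHTS cytotoxicity: 2500 cells/well, 5 hr 37 C, compound 24 hr 37 C, CellTiter-Glo 30 min RT, luminescence. Loss of ATP = toxicity; AC50 via standard Hill fit.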

The nature of assay [11]: Cell Viability - LYMP2-017 (AID 972).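 Note: cells exposed to compound for 24 hours at 37 °C; % is set by controls: 0 for no effect and ±100 for the full control effect; nearly all actives have a fitted effect of over 55% in size.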 Conditions: LYMP2-017 lymphoblastoid cell viability; series mostly up to 92.2 µM. Put shortly:
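Luminescent ATP read-out (CellTiter-Glo, 30 min RT) reports viable cell number. Cells: human lymphoblastoid line, 2500 per well, 5 hr preincubation, 24 hr compound exposure at 37 C. AC50 is derived from qHTS concentration-response data using the standard Hill model.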

A short description of assay [12]: Cell Viability - LYMP2-019 (AID 973).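 Note: cells exposed to compound for 24 h at 37 °C; 0% = DMSO alone and full effect = 92 µM tetraoctylammonium bromide; nearly all actives have a fitted effect of over 55% in size.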 The note with it: LYMP2-019 lymphoblastoid cell line viability; series mostly up to 92.2 µM. In short, it runs like this:
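qHTS, 1536-well; 2500 cells/well; 5 hr pre-incubation, 24 hr compound exposure, 37 C; CellTiter-Glo added, 30 min RT; luminescence read; AC50 via standard Hill equation.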

Assay [13] can be described thus: Cell Viability - LYMP2-010 (AID 981). The note with it: LYMP2-010 lymphoblastoid cell viability, qHTS; series mostly up to 92.2 µM. In short, it runs like this:
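qHTS cytotoxicity, 1536-well: 2500 cells/well, 5 hr settle, 24 hr compound at 37 C, CellTiter-Glo 30 min RT, luminescence read. Decrease in ATP = toxicity; AC50 via standard Hill equation. Positive control tetraoctylammonium bromide.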
(Quantitative high-throughput screening tests each substance at several concentrations.)

Assay [14] is described as follows: qHTS assay for small molecule agonists of retinoid X receptor alpha signaling (AID 588544; calls by dose curve). The note with it: HEK293T RXRa-UAS-bla, beta-lactamase reporter, 18 h; 530 nm emission.
Assay [15] addresses Retinoic acid receptor RXR-alpha (Homo sapiens) (UniProt P19793). The assay is described as above. Conditions: HEK293T RXRa-UAS-bla, beta-lactamase reporter, 18 h; series mostly up to 76.7 µM.
Assay [16] deals with Thyroid hormone receptor beta (Homo sapiens) (UniProt P10828). In words: qHTS assay for small molecule antagonists of thyroid hormone receptor beta signaling (AID 588547; active = well fitted inhibition curve with a large enough effect in the signal ratio, with a control signal flat, not every such curve was filed as active; the % refers to the signal ratio;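 note: cells stimulated with 0.4 nM T3 agonist during compound exposure; % is set by controls: 0 for no effect and ±100 for the full control effect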). The note with it: TR-UAS-bla HEK293, beta-lactamase ratio, antagonist mode, 18 h. In short, it runs like this:
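TR-UAS-bla GripTite HEK293 cells in 2% charcoal/dextran FBS medium were preincubated 4 h at 37 C, given compound (0.59 nM to 92 uM) plus 0.4 nM T3 (final) for 18 h, then CCF4 for 2 h at RT; Hill fit gave IC50.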

A short description of assay [17]: qHTS assay for small molecule disruptors of the mitochondrial membrane potential - 5 hr assay (AID 651755; calls by dose curve; note: nearly all actives have a fitted effect of over 40% in size; note: potency is the fitted concentration of half-maximal effect). The note with it: JC-1-type ratio dye; series mostly up to 92.2 µM. Put shortly:
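Seed HepG2 overnight, add compound, incubate 5 hr at 37C and 5% CO2, stain 30 min with Mito-MPS, then measure monomer (490/535 nm) and aggregate (540/590 nm) fluorescence.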

Assay [18] in a line: qHTS assay for small molecule agonists of the antioxidant response element (ARE) signaling pathway measured by Nrf2-dependant transcriptional activity (AID 720636; active = well fitted curve in the direction sought with a large enough effect in the repeat runs; an effect the other way counts as inactive or inconclusive; note: % of control where 0% means no effect). The note with it: ARE-luc HepG2, Nrf2 luciferase reporter, 16 h; series mostly up to 92.4 µM. Put shortly: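 Nrf2-dependent transcription is measured in ARE-luc HepG2 cells: compound is applied for 16 hr at 37 C after a 6 hr attachment period, and luciferase activity is quantified by luminescence using ONE-Glo.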

Assay [19] has as its target Nuclear receptor subfamily 1 group I member 2 (Rattus norvegicus) (UniProt Q9R1A7). Nature of the assay: qHTS assay for small molecule activators of the rat pregnane X receptor (rPXR) signaling pathway (AID 651751; call rule not given here; note: 0% is about no effect). The note with it: rPXR reporter cells, luciferase (One-Glo), 24 h.
A short description of assay [20]: Cell Viability - N2a (AID 540).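 Note: plate controls were DMSO alone for no effect and tamoxifen control for full effect; nearly all actives have a fitted effect of over 45% in size.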 The note with it: N2a mouse neuroblastoma cell viability; activity change, negative = cytotoxicity: at 92.2 µM (top of the series). In short, it runs like this: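 N2a mouse neuroblastoma, 1500 cells/well, 5 hr settle; compound 40 hr, 37 °C; CellTiter-Glo 20 min RT; luminescence; Hill-fit AC50.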

SMILES strings stand for the structures. “And” between values parts separate entries of the source, which are not always exact repeats. Equal entries are not always repeated. Inconclusive results are not listed. The source made the active and inactive calls. Unless noted, calls come from the whole dose curve; as a rule, active = well fitted curve in the direction sought with a large enough effect; inconclusive = small, poorly fitted or top-dose-only effect, or another doubt; inactive = no such curve, though single readings can be large; an effect the other way counts as inactive or inconclusive.

Chain of Thyroid hormone receptor beta (Homo sapiens) (P10828 whole entry, looked up): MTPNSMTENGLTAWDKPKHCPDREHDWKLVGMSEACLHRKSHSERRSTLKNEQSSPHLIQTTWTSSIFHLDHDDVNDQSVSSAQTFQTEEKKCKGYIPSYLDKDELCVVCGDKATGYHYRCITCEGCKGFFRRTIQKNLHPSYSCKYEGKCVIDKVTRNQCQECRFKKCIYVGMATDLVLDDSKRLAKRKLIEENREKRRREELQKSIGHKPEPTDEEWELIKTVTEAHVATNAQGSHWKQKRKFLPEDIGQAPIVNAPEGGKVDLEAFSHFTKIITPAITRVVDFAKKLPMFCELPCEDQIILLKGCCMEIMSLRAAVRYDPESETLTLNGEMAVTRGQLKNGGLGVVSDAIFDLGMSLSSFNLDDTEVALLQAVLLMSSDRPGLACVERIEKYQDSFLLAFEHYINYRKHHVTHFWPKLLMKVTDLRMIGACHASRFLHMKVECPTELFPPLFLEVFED
Chain of Nuclear receptor subfamily 1 group I member 2 (Rattus norvegicus) (Q9R1A7 whole entry, looked up): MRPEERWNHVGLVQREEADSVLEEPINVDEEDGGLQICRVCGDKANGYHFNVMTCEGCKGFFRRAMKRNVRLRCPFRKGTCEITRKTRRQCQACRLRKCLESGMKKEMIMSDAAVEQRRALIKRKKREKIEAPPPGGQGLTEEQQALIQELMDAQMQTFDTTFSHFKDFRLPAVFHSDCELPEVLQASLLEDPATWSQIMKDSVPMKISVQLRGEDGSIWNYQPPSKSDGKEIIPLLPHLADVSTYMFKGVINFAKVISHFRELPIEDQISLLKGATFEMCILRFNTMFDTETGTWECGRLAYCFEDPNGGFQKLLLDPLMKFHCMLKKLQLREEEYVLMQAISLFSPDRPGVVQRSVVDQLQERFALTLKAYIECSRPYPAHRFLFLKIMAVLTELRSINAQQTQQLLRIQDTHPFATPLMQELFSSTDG
Chain of Retinoic acid receptor RXR-alpha (Homo sapiens) (P19793 whole entry, looked up): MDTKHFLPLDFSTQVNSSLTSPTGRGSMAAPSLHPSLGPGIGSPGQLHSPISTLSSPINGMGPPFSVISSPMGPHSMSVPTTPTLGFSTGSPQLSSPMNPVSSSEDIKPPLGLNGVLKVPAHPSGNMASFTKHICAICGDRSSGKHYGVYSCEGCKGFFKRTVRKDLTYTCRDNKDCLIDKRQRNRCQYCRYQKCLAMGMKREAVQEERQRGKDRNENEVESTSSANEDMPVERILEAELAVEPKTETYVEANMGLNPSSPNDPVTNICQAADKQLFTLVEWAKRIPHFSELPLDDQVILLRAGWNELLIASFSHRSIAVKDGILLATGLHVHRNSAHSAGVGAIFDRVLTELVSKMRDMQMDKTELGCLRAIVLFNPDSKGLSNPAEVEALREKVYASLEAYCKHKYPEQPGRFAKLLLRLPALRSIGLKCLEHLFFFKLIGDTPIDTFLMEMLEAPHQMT

Consider `Oc1ccc2c(c1)OCO2`, for which the Potency in assay [1] is > 92 µM (inactive). Further, the Potency entry in assay [2], in [3], in [4], in assay [5], in assay [6] and in [7] was “inactive” throughout. Moreover, the Potency result in assay [8], in [9], in assay [10], in assay [11], in assay [12] and in assay [13] was “inactive” each time. For the same compound, the Potency result in [15], in [17] and in assay [18] was “inactive” each time. Besides, the results for the max response in assay [14] and in assay [19] were -4.36% and -0.719% (inactive), respectively. Further, the activity change % (negative = inhibition) in assay [16] is 5.85% (inactive).
Take `O=[N+]([O-])c1ccc(F)cc1F`: the values for the Potency in assay [1] and in [4] were > 92 µM (inactive) and 50.1 µM (active), respectively. For the same compound, the activity change, negative = cytotoxicity in [20] is -8.79% (inactive). The Potency result in assay [2], in [3], in assay [5], in assay [6], in [7] and in assay [8] was “inactive” in each case. Also, the Potency result in assay [9], in assay [10], in assay [11], in assay [15], in assay [17] and in assay [18] was “inactive” in each case. In addition, the max response was 0.464% in assay [14] and 0.993% (inactive) in [19]. For the same compound, the activity change % (negative = inhibition) in assay [16] is 0.277% (inactive).
`c1c[nH]cn1`: the Potency in assay [1] was > 92 µM (inactive). In assay [20], the activity change, negative = cytotoxicity was -11.6% (inactive). For the same compound, the Potency result in [2], in assay [3], in [4], in assay [6], in assay [7] and in assay [8] was “inactive” in each case. The Potency entry in assay [9], in assay [10], in assay [11], in assay [12], in assay [13] and in assay [15] was “inactive” in each case. The Potency result in [17] and in assay [18] was “inactive” each time. In addition, the max response in [14] was 1.75%; in [19], -3.01% (inactive). Besides, the activity change % (negative = inhibition) in assay [16] is -11.5% (inactive).
Take `CC(C)OCC1CO1` (configuration not stated): the Potency in assay [1] was > 92 µM (inactive). Moreover, the activity change, negative = cytotoxicity in assay [20] was -7.39% (inactive). The Potency entry in [2], in [3], in assay [4], in assay [5], in assay [7] and in [8] was “inactive” in each case. Moreover, the Potency result in assay [9], in [10], in [11], in assay [12], in assay [13] and in assay [15] was “inactive” throughout. Further, the Potency result in assay [17] and in [18] was “inactive” each time. Also, the max response in [14] was -12.5%; in assay [19], 3.69% (inactive). Further, the activity change % (negative = inhibition) in assay [16] is 8.25% (inactive).
As for `CCCCNCC`, the Potency in assay [1] is > 92 µM (inactive). Besides, the activity change, negative = cytotoxicity in assay [20] was -1.46% (inactive). Moreover, the Potency result in assay [2], in assay [3], in [4], in assay [5], in assay [6] and in [7] was “inactive” each time. The Potency entry in [8], in assay [9], in assay [10], in assay [11], in assay [12] and in assay [13] was “inactive” throughout. Moreover, the Potency result in [15], in assay [17] and in assay [18] was “inactive” in each case. In addition, the max response in assay [14] was -3.36%; in [19] it was 1.14% (inactive).
`Nc1cc([N+](=O)[O-])ccc1O`: the results for the Potency in assay [1] and in [17] were > 92 µM (inactive) and 29.8 µM (active), respectively. Also, the Potency result in assay [2], in [3], in assay [4], in [5], in assay [6] and in [7] was “inactive” each time. The Potency result in assay [8], in assay [9], in assay [10], in [11], in assay [12] and in assay [13] was “inactive” each time. Further, the Potency result in [15] is “inactive”. For the same compound, the max response in assay [14] is -3.91% and 2.48%; in assay [19], 5.65% (inactive) and 2.03% (inactive). In addition, the activity change % (negative = inhibition) in assay [16] is 11.2% (inactive) and 4.34% (inactive).
